From PubChem BioAssay (NCATS)
Several values for one entry are separate records, joined by “and”; a condition that tells them apart may be missing. Identical values can stand only once. Records with an inconclusive call do not appear. A call without a number means that no potency is given here. A structure can be active in one record and inactive in another. Activity calls are given as the source filed them. Calls come from the whole dose curve; as a rule, active = well fitted curve in the direction sought with a large enough effect; inconclusive = small, poorly fitted or top-dose-only effect, or another doubt; inactive = no such curve, though single readings can be large; an effect the other way counts as inactive or inconclusive.

How the values were obtained:
[1] = Viability qHTS for spleen associated tyrosine kinase inhibitor (SYKi) naive MV4-11 cells (AID 1963823); note: nearly all actives have a fitted effect of over 40% in size
How it was run: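 SYK inhibitor-naive MV4-11 cells, 500 per well, exposed to compounds for 72 hr at 37 C, 5% CO2. Viability read as CellTiter-Glo luminescence after 10 min at room temperature.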

[2] = Viability qHTS for spleen associated tyrosine kinase inhibitor (SYKi) drug resistant MV4-11 cells (AID 1963824); note: nearly all actives have a fitted effect of over 35% in size
How it was run: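 SYK-inhibitor-resistant MV4-11 AML cells were seeded at 500 per well onto compound and cultured 72 hours (37 °C, 5% CO2). CellTiter-Glo was then added, and after 10 min at room temperature, luminescence gave viability.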

[3] = Quantitative highthroughput screen to assess conditional lethalithy of NOMO1 cells grown in RPMI1640 with untreated serum (RPMI+s) (AID 1963876); note: nearly all actives have a fitted effect of over 35% in size
How it was run: (§1)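 Each medium arm—HPLM with 10% dialyzed FBS, or RPMI1640 with 5 mM glucose and 10% untreated or dialyzed FBS—was screened against an 11-point, 3-fold compound titration for 48 h at 37 °C, with CellTiter-Glo luminescence as endpoint.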

[4] = Quantitative highthroughput screen to assess conditional lethalithy of NOMO1 cells grown in RPMI1640 with dialyzed fetal bovine serum (RPMI+ds) (AID 1963877); note: nearly all actives have a fitted effect of over 30% in size; for Viability: series mostly up to about 46 µM
How it was run: as §1

[5] = Quantitative highthroughput screen to assess conditional lethalithy of NOMO1 cells grown in Human Plasma-Like Medium with dialyzed fetal bovine serum (HPLM+ds) (AID 1963878); note: nearly all actives have a fitted effect of over 35% in size
How it was run: as §1

[6] = Quantitative highthroughput screen to assess conditional lethalithy of P12 Ichikawa cells grown in Human Plasma-Like Medium with dialyzed fetal bovine serum (HPLM+ds) (AID 1963879); settings: Potency: viability; note: nearly all actives have a fitted effect of over 35% in size; for Viability: series mostly up to about 46 µM
How it was run: as §1

[7] = Quantitative highthroughput screen to assess conditional lethalithy of P12 Ichikawa cells grown in RPMI1640 with dialyzed fetal bovine serum (RPMI+ds) (AID 1963880); settings: Potency: P12-Ichikawa viability; note: nearly all actives have a fitted effect of over 35% in size
How it was run: as §1

[8] = Quantitative highthroughput screen to assess conditional lethalithy of SEM cells grown in Human Plasma-Like Medium with dialyzed fetal bovine serum (HPLM+ds) (AID 1963882); note: nearly all actives have a fitted effect of over 35% in size; for Viability: series mostly up to about 46 µM
How it was run: as §1

[9] = Cellular viability qHTS for adrenocortical cancer (ACC) cell line SW-13 (AID 1963989); settings: SW-13 ACC cells viability, CellTiter-Glo, 48 h; activity (max response): stronger effect = lower value; note: nearly all actives have a fitted effect of over 65% in size;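 for activity (max response): cells grown in serum-free medium with ITS supplement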
How it was run: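 Luminescent ATP read-out (CellTiter-Glo, 20 min at room temperature) measured metabolically competent SW-13 cells after 48 h compound treatment. Final concentrations spanned up to 46 uM; bortezomib served as positive control.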

[10] = Cellular viability qHTS for adrenocortical cancer (ACC) cell line NCI-H295R (AID 1963990); note: nearly all actives have a fitted effect of over 60% in size
How it was run: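 IC50 and maximal efficacy derive from four-parameter logistic modelling of titration curves, with reads scaled between DMSO-only wells (0%) and doxorubicin hydrochloride (100% inhibition). Compounds spanned up to 46 uM over 48 h.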

[11] = Quantitative highthroughput screen to assess conditional lethalithy of P12 Ichikawa cells grown in RPMI1640 with untreated serum (RPMI+s) (AID 1963881); settings: Potency: viability; note: nearly all actives have a fitted effect of over 35% in size; for Viability: series mostly up to about 46 µM
How it was run: as §1

[12] = Quantitative highthroughput screen to assess conditional lethalithy of SEM cells grown in RPMI1640 with unreated serum (RPMI+s) (AID 1963883); note: nearly all actives have a fitted effect of over 35% in size
How it was run: as §1

[13] = Quantitative highthroughput screen to assess conditional lethalithy of SEM cells grown in RPMI1640 with dialyzed fetal bovine serum (RPMI+ds) (AID 1963884); note: nearly all actives have a fitted effect of over 35% in size; for Viability: series mostly up to about 46 µM
How it was run: as §1
Potency is the fitted concentration of half-maximal effect.

| SMILES | Potency [1] | Potency [2] | Potency [3] | Potency [4] | Potency [5] | Potency [6] | Potency [7] | Potency [8] | Potency [9] | Potency [10] | Potency [11] | activity (max response) [9] | Potency [12] | Potency [13] |
| --- | --- | --- | --- | --- | --- | --- | --- | --- | --- | --- | --- | --- | --- | --- |
| COc1ccc2nc3cc(Cl)ccc3c(Nc3cc(CN4CCCC4)c(O)c(CN4CCCC4)c3)c2n1 | 742 nM (active) | 1.05 µM (active) | inactive | inactive | inactive | inactive | inactive | 16.6 µM (active) | 12.6 µM (active) | 5.62 µM (active) |  |  |  |  |
| COc1cc2nccc(Oc3ccc(NC(=O)NC4CC4)c(Cl)c3)c2cc1C(N)=O | 461 nM (active) | 1.03 µM (active) | 26.4 µM (active) | 23.5 µM (active) | 18.7 µM (active) | 18.7 µM (active) | 20.9 µM (active) |  |  | inactive | 20.9 µM (active) | 3.51% (inactive) |  |  |
| N#Cc1c(C2CCNCC2)cc(-c2c(O)cccc2OCC2CC2)nc1N | 5900 nM (active) | 6.61 µM (active) | inactive | inactive | inactive | inactive | inactive |  | 28.2 µM (active) | 11.2 µM (active) | inactive |  |  |  |
| CC1(C)CNc2cc(NC(=O)c3cccnc3NCc3ccncc3)ccc21 | 2310 nM (active) | 5.17 µM (active) and 5.9 µM (active) | inactive | inactive | inactive | inactive | inactive |  |  | inactive | inactive | -22.3% (inactive) |  |  |
| C=C(C)[C@@H]1CC[C@]2(C)CC[C@]3(C)[C@H](CC[C@@H]4[C@@]5(C)CC[C@H](O)C(C)(C)[C@H]5CC[C@]43C)[C@@H]12 | inactive | inactive | inactive | inactive | inactive | inactive |  | inactive |  | inactive | inactive | 4.74% (inactive) | inactive |  |
| O=C1c2ccccc2-[n+]2ccc3c([nH]c4ccccc43)c21 | 820 nM (active) | 0.651 µM (active) | 6.62 µM (active) | 5.9 µM (active) | 5.26 µM (active) | 8.33 µM (active) |  | 2.64 µM (active) | 2.82 µM (active) | 2.82 µM (active) | 8.33 µM (active) |  | 3.32 µM (active) | 3.32 µM (active) |
| CC(C)[C@H](N)C(=O)OCCOCn1cnc2c(=O)[nH]c(N)nc21 | 5900 nM (active) | inactive | inactive | inactive | inactive | inactive | inactive | inactive |  | inactive |  | -3.62% (inactive) and -11.6% (inactive) | inactive | inactive |
| COc1cc2nc(N3CCN(C(=O)C4CCCO4)CC3)nc(N)c2cc1OC (configuration not stated) | inactive | inactive | inactive | inactive | inactive | inactive | inactive |  |  |  |  | -21% (inactive) | inactive |  |
| c1cc(OCCN2CCCCC2)cc(-c2n[nH]c3ccc(-c4ncn[nH]4)cc23)c1 | 651 nM (active) | 1.16 µM (active) | inactive | inactive | inactive | inactive | inactive |  |  | inactive | inactive |  |  |  |
| COc1cc2c(Oc3ccc(NC(=O)C4(C(=O)Nc5ccc(F)cc5)CC4)cc3F)ccnc2cc1OCCCN1CCOCC1 | inactive and 2.6 nM (active) | 0.0037 µM (active) | 11.8 µM (active) | 5.9 µM (active) | 13.2 µM (active) | 1.48 µM (active) | 1.66 µM (active) |  | 3.16 µM (active) | 2.82 µM (active) | 2.35 µM (active) |  |  |  |
| Cc1onc(-c2ccccc2Cl)c1C(=O)N[C@@H]1C(=O)N2[C@@H]1SC(C)(C)[C@@H]2C(=O)O | inactive | inactive | inactive | inactive | inactive | inactive | inactive | inactive |  | inactive |  | 0.896% (inactive) | inactive | inactive |
| CCN(CC)CCNC(=O)c1ccc2nc(-c3ccccc3)c(-c3ccc(CN4CCC(n5c(=O)[nH]c6ccccc65)CC4)cc3)nc2c1 | 2.06 µM (active) and 3.32 µM (active) | 2.59 µM (active) and 3.32 µM (active) | 8.33 µM (active) | 11.8 µM (active) | 2.35 µM (active) | 2.35 µM (active) |  | 0.166 µM (active) | 6.31 µM (active) | 3.98 µM (active) | 4.69 µM (active) |  | 0.0526 µM (active) | 0.166 µM (active) |
